We go through 105 compounds from PubChem BioAssay AID651593 (National Center for Advancing Translational Sciences (NCATS), 2012).

Out of some 1,100 compounds screened, about 860 (78%) were called active. Inconclusive results (about 19%) are left out. The call rests on the fitted dose curve; in most records, active means well fitted activation curve with a large enough effect; inconclusive means small, poorly fitted or top-dose-only effect; inactive means flat fitted curve, though single readings scatter. So high a share suggests a set chosen from earlier hits. The list shows a part of the results.
Potency means the concentration at half of the fitted maximal effect.

This experiment is described as follows: qHTS of Nrf2 Activators: Hit Validation in Primary Assay. Further: nearly all actives have a fitted effect of over 70% in size. On activation: 0% is about no effect. The following applies: Nrf2/ARE reporter cell assay; Potency: activation; series mostly up to 46.1 µM; activation: at the top concentration. Put shortly:
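AREc32 cells stably carrying an ARE-driven firefly luciferase, plated overnight, then exposed 24 h at 37 °C to compounds at several concentrations. ARE activation read as luminescence with Steady-Glo after 30 min at room temperature.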
Background: In qHTS, concentration-response curves come from the screen itself.
As for `Clc1ccc(-c2ccnc(-n3cccc3)n2)s1`, the Potency was 2.59 µM (active).

As for `c1coc(-c2ccnc(-n3cccc3)n2)c1`, the Potency was 2.59 µM (active).

Turning to `COC(=O)c1c(NC(=O)c2ccccc2)sc(C(N)=O)c1C`, the Potency was 1.46 µM (active). Turning to `Cc1sc2ncnc(Sc3nnnn3-c3ccccc3)c2c1C`, the “activation” value is 15.9% (inactive).

With `COc1ccc(NC(=O)c2cc(-c3ccco3)on2)c(OC)c1`, the Potency is 2.31 µM (active). Regarding `COc1ccc(Cl)cc1NC(=O)c1cc(-c2ccccc2O)n[nH]1`, the Potency is 2.91 µM (active).

In the case of `COc1ccc(Cl)cc1C(=O)O/N=C(\N)c1ccncc1`, the Potency is 6.51 µM (active). Still for that read-out and setting: to `Nc1c(C(=O)c2cccs2)oc2ccccc12` belongs 6.51 µM (active). As for `O=C(Nc1nnc(-c2cccs2)s1)C1CC1`, the Potency was 9.2 µM (active). Same read-out and setting: to `CCCc1c(C(=O)N/N=C/c2cccs2)nnn1-c1nonc1N` belongs 4.11 µM (active); to `Nc1nc(Nc2ccccc2F)nc(NCc2ccco2)c1[N+](=O)[O-]`, 2.31 µM (active).

For the compound `O=C(/C=C/c1ccco1)Nc1cccc2cccnc12`, the Potency is 0.82 µM (active).

For `COc1nc2ccc(C)cc2cc1-c1noc(-c2ccccc2)n1`, the Potency is 2.59 µM (active). Still for that read-out and setting: to `Cc1cc(C)cc(OC(=O)CS(=O)c2ccc(C(F)(F)F)cc2[N+](=O)[O-])c1` (stereo not given) belongs 18.4 µM (active). Turning to `CC(=O)Nc1cc2oc3ccccc3c2cc1[N+](=O)[O-]`, the Potency is 2.59 µM (active). Still for that read-out and setting: to `Clc1ccc(/C=N/Nc2nnc(Cl)c3ccccc23)cc1` belongs 2.31 µM (active); to `COn1c(=O)c(-c2cccc(Br)c2)[n+]([O-])c2ccccc21`, 14.6 µM (active). In the case of `O=C(Nc1nc(=O)c2ccccc2s1)c1ccccc1`, the Potency was 0.731 µM (active). On the same count and under the same terms, to `O=C(N/N=C/c1ccc(-c2cccc([N+](=O)[O-])c2)o1)c1cccs1` belongs 2.06 µM (active); to `O=C(Nc1cc2nn(-c3ccccc3)nc2cc1Cl)c1ccco1`, 1.64 µM (active). Same read-out and setting: to `O=C(c1ccc(S(=O)(=O)Cc2cc(F)ccc2F)c([N+](=O)[O-])c1)N1CCCC1` belongs 7.31 µM (active). The same measure, in the same setting: as for `COc1cc(OC)cc(-c2nc3ccccc3s2)c1`, the figure is 13 µM (active). As for `COC(=O)CSc1nc2ccccn2c(=O)c1C=O`, the Potency is 20.6 µM (active). For the compound `CSC1=NC(C)(C)C=C(/C=C/c2ccc(Cl)cc2)N1`, the Potency is 9.2 µM (active). For the compound `CCn1nc(C)c(Br)c1-c1nc(-c2cccc(C)c2)no1`, the Potency is 8.2 µM (active). Still for that read-out and setting: as for `Cc1cc(Cl)cc2sc(NC(=O)c3ccco3)nc12`, the figure is 16.4 µM (active); as for `CC(C)(C)c1csc(NC(=O)CCS(=O)(=O)c2ccc(F)cc2)n1`, 20.6 µM (active). Turning to `COc1c(Cl)cc(C(=O)NCc2ccco2)cc1Cl`, the Potency was 14.6 µM (active).

Consider `O=[N+]([O-])c1ccc(SCc2ccco2)cc1N1CCOCC1`, for which the Potency is 2.31 µM (active). The same measure, in the same setting: to `CN1c2ccsc2/C(=N/Nc2ccccc2)CS1(=O)=O` belongs 2.31 µM (active). Same read-out and setting: to `Nc1c(C(=O)c2ccc(Br)s2)oc2ccccc12` belongs 5.17 µM (active); to `COc1ccc(OC)c(/C=C(\C#N)c2nc(-c3ccc(F)cc3)cs2)c1`, 2.59 µM (active).

For the compound `Cc1ccc2nsnc2c1NC(=S)NC(=O)c1ccco1`, the Potency is 4.61 µM (active). On the same count and under the same terms, as for `c1coc(CSc2ncnc3c2oc2ccccc23)c1`, the figure is 2.91 µM (active); as for `O=Cc1c(NCc2ccco2)nc2ccccn2c1=O`, 1.64 µM (active). Still for that read-out and setting: as for `CC(C)c1ccc(NC(=O)c2sccc2-n2cccc2)cc1`, the figure is 2.59 µM (active); as for `COc1ccc(C)c2sc(NC(=O)CCS(=O)(=O)c3ccccc3)nc12`, 4.11 µM (active); as for `O=C1C(=Cc2ccccc2Cl)CCc2ccccc21`, 20.6 µM (active). The same measure, in the same setting: as for `O=C(Nc1cccc2ncccc12)c1ccc(Cl)cc1`, the figure is 2.59 µM (active).

Turning to `O=C1C(=C2CCc3ccccc32)Cc2ccccc21`, the Potency was 1.03 µM (active). On to `CCN(CC)c1ccc2c(c1)oc(=O)c1c(Cl)cc(=O)oc12`, for which the “activation” value is 3.61% (inactive). For `O=C(/C=C/c1ccco1)Nc1cccc(S(=O)(=O)N2CCOCC2)c1`, the Potency was 8.2 µM (active).

`O=C(Nc1ccccc1)c1nc[nH]c1C(=O)Nc1ccccc1F`: the “activation” value was 17.5% (inactive). In the case of `CCn1c(SCC(=O)N/N=C/C=C/c2ccco2)nc2ccccc21`, the Potency is 1.46 µM (active). On the same count and under the same terms, as for `CC(C)Nc1ccc(-c2nc(-c3ccco3)no2)cc1[N+](=O)[O-]`, the figure is 2.31 µM (active); as for `c1ccc(-c2noc(-c3cccnc3)n2)cc1`, 2.59 µM (active).

Regarding `COc1ccc(OC)c(/C=C2\SC(=S)N(Cc3cccnc3)C2=O)c1`, the Potency was 5.17 µM (active). As to `O=C1CC(C(=O)Nc2ccc(Cl)c(Cl)c2)S/C(=N\N=C\c2ccco2)N1` (stereo not given), the Potency is 0.731 µM (active).

For the compound `Cc1ccc(S(=O)(=O)c2nc(S(C)(=O)=O)sc2N2CCC3(CC2)OCCO3)cc1`, the Potency is 10.3 µM (active).

`O=C(Nc1ccc(OC(F)F)cc1)c1ncc(Cl)c(Cl)c1Cl`: the Potency is 16.4 µM (active). On to `COc1ccccc1NC(=O)c1cc(Cl)nc2ccccc12`, for which the Potency is 5.17 µM (active). On the same count and under the same terms, to `Cc1ccc(S(=O)(=O)c2nc(S(C)(=O)=O)sc2N2CCOCC2)cc1` belongs 8.2 µM (active). The same measure, in the same setting: to `O=C(/C(C=Nc1cccc(C(F)(F)F)c1)=C(/O)c1ccco1)C(F)(F)F` belongs 11.6 µM (active). Same read-out and setting: as for `Cc1cc(C)cc(NC(=O)/C=C/c2ccc([N+](=O)[O-])s2)c1`, the figure is 2.31 µM (active); as for `O=C1N/C(=C\c2ccsc2)C(=O)N1Cc1ccc(F)cc1`, 1.64 µM (active). For `O=C(/C=C/c1ccccc1)Nc1nc(-c2cccs2)ns1`, the Potency was 2.59 µM (active). The same measure, in the same setting: to `Cc1cc(C)n(-c2nc3ccccc3c(=O)n2OCc2ccc(F)cc2)n1` belongs 1.84 µM (active); to `COc1cc2c(cc1NC(=O)c1ccco1)CCCC2`, 3.26 µM (active). Same read-out and setting: to `CN(Cc1ccccc1)C(=O)c1ccc([N+](=O)[O-])o1` belongs 16.4 µM (active); to `Cc1cc(Br)cn2c(Cc3ccccc3)c(-c3ccco3)nc12`, 16.4 µM (active).

For the compound `O=C(Nc1nc(-c2ccncc2)cs1)c1ccco1`, the Potency is 4.11 µM (active). Still for that read-out and setting: as for `COC(=O)c1sccc1NC(=O)c1cccc(Cl)c1`, the figure is 20.6 µM (active); as for `CC1(C)CC[C@]2(C(=O)n3ccnc3)CC[C@]3(C)[C@H](C(=O)C=C4[C@@]5(C)C=C(C#N)C(=O)C(C)(C)[C@@H]5CC[C@]43C)[C@@H]2C1`, 0.092 µM (active); as for `N#C/C(=C\c1ccccc1)c1ccccn1`, 13 µM (active). The same measure, in the same setting: as for `Cc1ccc(S(=O)(=O)/N=C(/NNC(=O)c2cccc(Cl)c2)c2ccccc2)cc1`, the figure is 18.4 µM (active); as for `CSc1ccc(C2NN=C(c3ccccc3)S2)cc1` (stereo not given), 2.31 µM (active); as for `c1ccc(-c2cc3c(-n4cccc4)ncnc3o2)cc1`, 2.06 µM (active). The same measure, in the same setting: as for `CC1Oc2ccccc2OC1C(=O)Nc1ccccn1` (stereo not given), the figure is 2.91 µM (active); as for `Brc1ccc2nc(-c3ccco3)c(Cc3ccsc3)n2c1`, 20.6 µM (active).

With `CC1(C)C(=O)OC(/C=C/c2cccc([N+](=O)[O-])c2)C(C)(C)C1=O` (stereo not given), the Potency is 1.03 µM (active). `Brc1ccc(-c2nnc(-c3cccnc3)c3conc23)cc1`: the Potency was 0.517 µM (active). Still for that read-out and setting: as for `Cc1cccc(NC(=S)NC(=O)c2ccc(Br)o2)c1`, the figure is 10.3 µM (active). The same measure, in the same setting: to `O=C(/C=C/Nc1ccc(F)cc1)c1cccs1` belongs 6.51 µM (active); to `Fc1cccc(Cc2c(-c3ccco3)nc3ccc(Br)cn23)c1`, 20.6 µM (active). Take `CC(=O)Oc1ccc(-c2nc3c(C)cccc3c(=O)o2)cc1`: the Potency was 9.2 µM (active). For the compound `COc1ccc(O)c(-c2cc(-c3ccc(F)cc3)n[nH]2)c1`, the Potency was 7.31 µM (active). Still for that read-out and setting: as for `O=C(CN1CC(=O)Oc2ccccc21)OCC(=O)c1ccc(F)cc1`, the figure is 18.4 µM (active).

`CNS(=O)(=O)c1ccc2nc(NC(=O)/C=C/c3ccco3)sc2c1`: the Potency is 1.84 µM (active).

For `O=C(/C=C/c1ccccc1Cl)Nn1cnc2ccccc2c1=O`, the Potency is 2.91 µM (active). Turning to `CCOC(=O)c1ccc(NC(=O)c2nc(S(=O)(=O)Cc3ccccc3)ncc2Cl)cc1`, the Potency is 3.66 µM (active). Take `C=CCSc1nccc(-c2cc(Cl)sc2Cl)n1`: the Potency was 6.51 µM (active).

For `Brc1ccc(-c2csc(N/N=C/c3ccco3)n2)cc1`, the Potency was 2.91 µM (active). On the same count and under the same terms, as for `O=C(NN/C(=N/S(=O)(=O)c1ccc(Cl)cc1)c1ccccc1)c1cccc(Cl)c1`, the figure is 9.2 µM (active).

For `COc1cc(NC(=S)Nc2ccccn2)c(OC)cc1Cl`, the Potency was 5.17 µM (active). As to `Cc1sc2c(c1C)C(=O)NC(c1ccccc1F)N2` (stereo not given), the Potency is 20.6 µM (active).

As to `COC(=O)/C=C1/S/C(=N/N=C/c2ccco2)NC1=O`, the Potency is 0.82 µM (active).

As to `CCOc1cc2ccccc2cc1C(=O)Nc1ccccn1`, the Potency was 3.66 µM (active). The same measure, in the same setting: to `O=C(CSc1ncnc2c1oc1ccccc12)NCc1ccco1` belongs 13 µM (active); to `O=S(=O)(c1ccc(F)cc1)c1snnc1-c1ccccc1`, 18.4 µM (active); to `c1ccc(C2=Nn3c(nnc3-c3ccco3)SC2)cc1`, 1.84 µM (active). `O=C1C(Cl)=C(N2CCN(c3ccccc3[N+](=O)[O-])CC2)C(=O)c2ccccc21`: the Potency was 3.66 µM (active). Still for that read-out and setting: as for `COC(=O)c1ccc2nc(-c3cccc(Br)c3)c(CC3CCCCC3)n2c1`, the figure is 13 µM (active). The same measure, in the same setting: to `O=C(NC(=S)Nc1cccc2cccnc12)c1cccs1` belongs 2.91 µM (active); to `NC(=O)c1nc(Nc2ccccc2)sc1NC(=O)c1c(F)cccc1F`, 2.59 µM (active). With `O=C(COCc1cc(-c2ccc(F)cc2)on1)Nc1cc(Cl)ccc1O`, the Potency is 8.2 µM (active). The same measure, in the same setting: to `Cc1ccc(CNC(=O)c2sccc2-n2cccc2)cc1` belongs 5.17 µM (active); to `CCOC(=O)COn1c(=O)c(-c2ccco2)[n+]([O-])c2ccccc21`, 9.2 µM (active). On the same count and under the same terms, to `CN1CCCC1CCNc1ccc2c(=O)c3ccccc3oc2c1` (stereo not given) belongs 2.06 µM (active); to `CCOc1cc(/C=C/c2ccc3cccc([N+](=O)[O-])c3n2)cc(Cl)c1O`, 0.517 µM (active). On the same count and under the same terms, to `NC(=O)c1c(NC(=O)c2ccco2)sc2c1CCC2` belongs 2.59 µM (active).

For the compound `Cc1nc(/N=C(\N)NC(=O)c2ccccc2)nc2ccccc12`, the Potency is 2.31 µM (active). Still for that read-out and setting: as for `CC(=O)c1sc2nc(-c3cccs3)cc(C(F)(F)F)c2c1N`, the figure is 2.59 µM (active); as for `CC(=NNc1ccc2ccccc2n1)c1ccccc1O`, 3.66 µM (active). The same measure, in the same setting: to `O=C(Nc1ccccc1C(=O)N/N=C/c1ccco1)c1ccc(F)cc1` belongs 2.31 µM (active); to `O=C(N/N=C\C=C\c1ccco1)c1cc(-c2ccc3ccccc3c2)n[nH]1`, 8.2 µM (active).
